From ChEMBL document CHEMBL4513216, “Probing the Open Global Health Chemical Diversity Library for Multistage-Active Starting Points for Next-Generation Antimalarials” (ACS Infect Dis, 2020)
In all, about 69,000 compounds went through this assay and about 8,600 (12%) showed an effect of 50% or more. The entries come from a sample that favours strong results as a whole.

test system: Plasmodium berghei; experiment: Screen against P. berghei liver stage (PbLuc), transformed with Luciferase, at 10uM; assay type: functional, HepG2; conditions: tested at 10 uM

SMILES | INHIBITION
CN1CCC2(CC1)CN(C(=O)c1ccncc1)Cc1ccccc12 | 57.9%
O=C(CCc1ccccc1)N1CCCCC1C1OCCO1 (centres undefined) | 72.1%
Cc1nn(C)c(C)c1C1CCCN1C(=O)CCCc1ccccn1 (centres undefined) | 23.4%
Fc1ccc(CN2CCC3(CC2)CN(c2ccccn2)CCO3)cc1 | 79.1%
CCc1c(C)nc(C2CCCN2C(=O)c2cc(C)no2)nc1O (centres undefined) | 30.4%
Cn1nc(C2CCN(C(=O)CCN3CCOCC3)CC2)c2cccnc21 | 32.8%
O=C(NC1CC1)C1CCCN(c2cccc(C(F)(F)F)n2)C1 (centres undefined) | -28.8%
CN(C)c1ncc(C2Nc3cc(Cl)ccc3C3=NCCCN32)cn1 (centres undefined) | 48.4%
CCC1CN(C)c2ccccc2CN1C(=O)c1c[nH]c(=O)cc1C (centres undefined) | 28.7%
Cc1c(C(=O)N2CCC3(CCCNC3=O)C2)sc2nc[nH]c(=O)c12 (centres undefined) | 12.9%
CCOC(C)C(=O)NCc1ccc(N(C)C)cc1 (centres undefined) | -25.9%
COCCN1CCCC1c1cccc2c1OCCO2 (centres undefined) | 59.4%
CC(Cc1ccccc1F)C(=O)Nc1ccc(OCCC(N)=O)cc1 (centres undefined) | -8.92%
Cc1nc(C)c(CCNC(Cc2ccncc2)C(F)(F)F)s1 (centres undefined) | 48.5%
O=C(CN1CCN(c2ccc3nncn3n2)CC1)NC1CCCCC1 | -4.16%
N#Cc1ncn(CCS(=O)(=O)c2ccccc2)n1 | 65.4%
Cc1ccc(C(=O)N2CCn3cnc(COCC4CC4)c3C2)cn1 | 45.2%
Cc1nc(C(=O)N(C)CC(=O)N(C)C)nn1-c1ccccc1C(C)C | -15.5%
COc1ccc(CN2CCOC3(CCCN(C(C)=O)C3)C2)cc1 (centres undefined) | 7.31%
Cc1cccc(CN2CCc3onc(CN(C)C)c3C2)n1 | -14.2%
CCCn1cnc2c(cnn2-c2cccc(C)c2C)c1=O | -70.6%
O=C(NCCCN1CCOCC1)c1ccn(COc2ccc(F)cc2)n1 | -41.2%
CCS(=O)(=O)N1CCc2nc(N3CCOCC3)nc(N(C)C)c2CC1 | 55.6%

SMILES | INHIBITION
CCCC1CN(CCOC)C(=O)c2cccnc2O1 (centres undefined) | 26.8%
O=c1cc(N2CCCC2)cnn1CC(F)F | 73.2%
COCCO[C@H]1CCN(Cc2cnn(C)c2)[C@H]1Cc1cccnc1 | 9.51%
CN(CCn1nc2ccccn2c1=O)CC(=O)N(C)C1CCCCC1 | -111%
Cc1nn(-c2ccccc2)nc1C(=O)NCC(c1ccsc1)N(C)C (centres undefined) | 57.2%
Cc1cnc(C(=O)N2CCN(c3ncc4c(n3)CCOC4)CC2)cn1 | 27.4%
O=C(Nc1cc(Cl)ccn1)c1nc(N2CCCC2)ncc1Cl | -35%
CCN1CC(C(=O)NCc2ccnc(-n3cccn3)c2)CC1=O (centres undefined) | -12.33%
Cc1nc(CN2CCO[C@H]3[C@H](OCC(=O)N(C)C)CC[C@@H]32)cs1 | 10.6%
Cc1ccc(CN2CCN(Cc3ccncc3)[C@@H]3CS(=O)(=O)C[C@@H]32)cc1 | 36.7%
CCCn1ccnc1-c1cccc(NC(=O)C2CCCOC2)c1 (centres undefined) | 55%
CN(C)C(=O)CO[C@H]1CN(Cc2ccc3c(c2)OCO3)[C@@H]2COC[C@H]12 | 47.4%
Cc1cnn(CC2CCN(CC(O)c3ccccc3F)CC2)c1 (centres undefined) | -30.8%
CN(C)C[C@H]1C[C@@H]2CN(C(=O)c3ccco3)C[C@@H]2O1 | 42.3%
O=C(O)C1(Cc2cccc(Cl)c2)CCCN(c2ncnc3[nH]ccc23)C1 (centres undefined) | -37.9%
CC(NCC1(N(C)C)CCOCC1)c1ccc(Cl)cc1 (centres undefined) | -2.025%
COC(=O)c1cccc(CNC(=O)c2cc(C(C)C)n(C)n2)c1 | -55.1%
Cc1cnc(C(=O)N2Cc3ncn(C)c3C(COCC(C)C)C2)cn1 (centres undefined) | 43%
CCOc1ccc(C(=O)NCc2ccnc(N3CCCC3)c2)cn1 | 70.5%
CN(C)[C@@H]1CN(Cc2ccccc2O)C[C@H]1c1cn(C)c2ccccc12 | 49.5%
CCCN(Cc1cnn(C)c1)S(=O)(=O)c1cccc(F)c1C#N | -43.6%
CCc1nnc(CN2CCCC2Cn2cc(C)cn2)o1 (centres undefined) | -29.1%
Cc1cccc(CN(Cc2nc3c(cnn3C)c(=O)[nH]2)C2CC2)c1 | 23.7%

SMILES | INHIBITION
NC(=O)C1CCN(C(=O)NC2CCN(CC3CCCC3)C2)CC1 (centres undefined) | 7.83%
Cc1ccc(CN[C@@H]2COC[C@H]2c2ccc(F)cc2)cc1C | 49%
O[C@@H]1CN(Cc2ccc(F)c(F)c2)CC[C@H]1NCc1ccccn1 | 46.7%
CC(C)C1Nc2ccccc2C(=O)N1CC(=O)Nc1nc2c(s1)CCC2 (centres undefined) | 16.5%
COc1ccc(C2CCCN2Cc2ccc(S(=O)(=O)N(C)C)o2)cc1 (centres undefined) | 37.4%
CCN1CCCc2cc(CN3CCc4nc(C)[nH]c(=O)c4C3)ccc21 | 15.1%
O=C(Nc1cccnc1N1CCSCC1)c1ccc2c(c1)CCO2 | 39.6%
COc1ccc(C(C(=O)O)N(C)CCN2CCOCC2)c(C)c1 (centres undefined) | 22.5%
CCOc1ccc(C(=O)N(Cc2cnn(C)c2)C(C)C)cc1OCC | 27.8%
CCCc1nnc(SCc2cc(=O)n3c4c(sc3n2)CCCC4)[nH]1 | -4.35%
O[C@@H]1C[C@H]2CN(Cc3ccsc3)[C@@H](Cc3ccccc3)CN2C1 | 39.3%
Cc1ccc(C(=O)N(C)Cc2ccc(Br)s2)c(=O)[nH]1 | 37.4%
Cc1nn(C)c(N(C)C)c1CNCc1cccc(Cn2ccnc2)c1 | -31.5%
c1cnnc(N2CCCC2CNc2ncnc3sccc23)c1 (centres undefined) | -19.6%
CC(NCCN1CCN(C(=O)C2CCCC2)CC1)c1cnn(C)c1 (centres undefined) | 17.1%
NC(=O)c1ccc(C2CCCN2C(=O)CCn2nnc3ccccc32)s1 (centres undefined) | 7.6%
Cc1occc1C(=O)N1CCCC1c1ccc(C(=O)N2CCOCC2)s1 (centres undefined) | -60.2%
Cc1nc(CN2CCCC(c3cnccn3)C2)cs1 (centres undefined) | 17.8%
COCC(C)N1CCN(CCc2ccc3c(c2)CCO3)CC1 (centres undefined) | 51.9%
COc1ccsc1C(=O)NC1CCN(c2cccc(F)c2)CC1 | 84.1%
CCOCC(=O)N1C[C@@H](O)[C@H](NC(C)=O)C1 | 4.41%
CCS(=O)(=O)N1CCC2(CC(=O)N(c3cnn(C)c3)C2)C1 (centres undefined) | -13.7%
CC(C)CCN1CCc2[nH]nc(C(=O)N3CCCC3C)c2C1 (centres undefined) | 2.58%
